Results on 35 compounds are retold here after PubChem BioAssay (Tox21).

Experiment [1] can be described thus: qHTS assay to identify small molecule agonists of the RXR signaling pathway - cell viability counter screen (AID 1159529). Also: nearly all actives have a fitted effect of over 50% in size. Also: potency is read from the fitted curve at half-maximal effect. As to activity change, negative = cytotoxicity: series mostly up to about 77 µM. A digest of the protocol: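 Compounds dissolved in DMSO were pinned onto HEK 293T cells carrying a beta-lactamase reporter under RXR-alpha control and incubated 16 hr. Cytotoxicity was then quantified by CellTiter-Glo luminescence.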
For orientation: In qHTS, concentration-response curves come from the screen itself.

Experiment [2] in a line: qHTS assay to identify small molecule antagonists of the retinoid acid receptor (RAR) signaling pathway - cell viability counter screen (AID 1159551). Also: nearly all actives have a fitted effect of over 35% in size. In outline: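 Measured by luminescent ATP detection, viability reflects C3RL4 cells treated 6 h at 37 C with test chemicals in the presence of 1 uM (final) retinol.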
The nature of experiment [3]: qHTS assay to identify small molecule agonists of the retinoic acid receptor (RAR) signaling pathway (AID 1159553). A digest of the protocol: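 6 hr compound exposure (DMSO vehicle) of overnight-plated C3RL4 RARE-luc cells at 37 C; luminescence quantified after 30 min RT with luciferase reagent.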
A short description of experiment [4]: qHTS assay to identify small molecule antagonists of the retinoic acid receptor (RAR) signaling pathway (AID 1159552; also: nearly all actives have a fitted effect of over 50% in size). A digest of the protocol: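 Test chemicals and DMSO controls were pin-transferred onto C3RL4 cells a day after seeding; retinol (1 uM final) followed at once. Luminescent reporter output was quantified after 6 hr of co-incubation and 30 min with detection reagent.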

A short description of experiment [5]: qHTS assay to identify small molecule antagonists of the estrogen related receptor (ERR) signaling pathway (AID 1224819; also: nearly all actives have a fitted effect of over 50% in size; also: potency is read from the fitted curve at half-maximal effect). A digest of the protocol:
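Compounds dissolved in DMSO were pin-transferred onto ERR cells that had been plated 6 h earlier, and cells were then incubated 18 h at 37 C; signal was luciferase luminescence via One-Glo.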

A short description of experiment [6]: qHTS assay to identify small molecule agonists of the estrogen related receptor (ERR) signaling pathway (AID 1224820). In outline:
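Following a 6 h settling period, 2,000 ERR cells per well receive DMSO-dissolved compounds by pin tool and incubate 18 h at 37 C; agonist activity is scored from One-Glo luminescence read 30 min post-addition.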

For experiment [7], the system named is estrogen-related receptor alpha (ERRalpha) with PGC-1alpha coactivator, human. Kind of experiment: qHTS assay to identify small molecule antagonists of the estrogen related receptor signaling pathway with the pleiotropic PPARgamma coactivator (PGC) (AID 1224821; calls by dose curve; also: nearly all actives have a fitted effect of over 50% in size; also: potency is read from the fitted curve at half-maximal effect). A digest of the protocol:
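Screening used NTP's PGC/ERR cells, dosed via pin tool with compound in DMSO alongside positive and negative controls. After 18 h at 37 C, One-Glo reagent sat 30 min at room temperature before luminescence detection.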

Experiment [8] in a line: qHTS assay to identify small molecule agonists of the estrogen related receptor signaling pathway with the pleiotropic PPARgamma coactivator (PGC) (AID 1224823). Also: potency is read from the fitted curve at half-maximal effect. A digest of the protocol: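 In this quantitative high-throughput screen, an 18 h, 37 C treatment of PGC/ERR cells with compounds in DMSO preceded a One-Glo luminescence read taken after 30 min at room temperature.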

Experiment [9] can be described thus: qHTS assay to identify small molecule antagonists of the estrogen related receptor (ERR) signaling pathway - cell viability counter screen (AID 1224818). Also: series mostly up to about 46 µM. In outline: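 Compounds dissolved in DMSO were applied to ERR cells seeded at 2,000 per well 6 h earlier. Cell viability followed 17.5 h later via 30-min CellTiter-Fluor fluorescence.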
Experiment [10] is described as follows: qHTS assay to identify small molecule antagonists of the estrogen related receptor signaling pathway with the pleiotropic PPARgamma coactivator (PGC) cell viability counter screen (AID 1224822; also: series mostly up to about 46 µM). A digest of the protocol: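 Counter screen for cell viability: PGC/ERR cells, 6 h pre-incubation after plating, 17.5 h compound exposure at 37 C, fluorescence from CellTiter-Fluor after 30 min.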

Results filed as inconclusive are left out. Unmarked numbers belong to inactive results. Calls of active or inactive are those of the source. Unless noted, calls follow the shape of the dose curve; as a rule, active = well fitted curve in the direction sought with a large enough effect in the repeat runs; inconclusive = weak or mixed curves; inactive = no such curve, though single readings can be large; an effect the other way counts as inactive or inconclusive.
% is scaled to controls: 0 for no effect and ±100 for the full control effect.

Take `Brc1cc(-c2ccc(Br)c(Br)c2Br)cc(Br)c1Br`: the Potency in experiment [1] is 10.8 µM (active). The Potency result in [2] and in experiment [3] was “inactive” throughout.

For `CCC(C)=O`, the Potency result in experiment [1], in [2] and in [3] was “inactive” in each case.

Regarding `CN1C(=O)CC(C)(c2ccccc2)C1=O` (stereo unspecified), the Potency result in experiment [1], in experiment [2], in experiment [4] and in [3] was “inactive” throughout.

Turning to `CCCOCCOCCO`, the Potency entry in experiment [1], in experiment [2], in experiment [4] and in [3] was “inactive” each time.

Consider `CC#N`, for which the Potency result in [1], in experiment [2] and in [3] was “inactive” each time.

In the case of `COCCOC(=O)C1=C(C)NC(C)=C(C(=O)OC/C=C/c2ccccc2)C1c1cccc([N+](=O)[O-])c1` (stereo unspecified), the Potency result in experiment [1], in experiment [2], in experiment [3] and in [8] was “inactive” in each case. Moreover, the Potency in experiment [5] is 11.9 µM (active); in experiment [7] it was 17.4 µM (active). Further, in [6], the call was inactive.

`Cc1ccccc1N1C(=O)c2cc(S(N)(=O)=O)c(Cl)cc2NC1C` (stereo unspecified): the Potency result in experiment [1] and in [2] was “inactive” each time. Further, the compound was called inactive in experiment [9] and in [10].

As to `Nc1ccc(Cl)cc1[N+](=O)[O-]`, the Potency entry in experiment [1], in [2] and in [3] was “inactive” each time.

With `CC(=O)Nc1ccc(N)cc1`, the Potency entry in [1], in experiment [2] and in experiment [3] was “inactive” each time.

Take `CCC(Cc1ccccc1)(C(=O)c1ccc(N2CCOCC2)cc1)N(C)C` (stereo unspecified): the Potency entry in experiment [1], in experiment [2] and in [3] was “inactive” each time.

Regarding `CC1(C)O[C@@H]2C[C@H]3[C@@H]4CCC5=CC(=O)C=C[C@]5(C)[C@H]4[C@@H](O)C[C@]3(C)[C@]2(C(=O)CO)O1`, the Potency entry in [1], in [2] and in [3] was “inactive” throughout.

Regarding `CO[C@H]1C=CO[C@@]2(C)Oc3c(C)c(O)c4c(O)c(c5c(c4c3C2=O)=NC2(CCN(CC(C)C)CC2)N=5)NC(=O)/C(C)=C\C=C/[C@H](C)[C@H](O)[C@@H](C)[C@@H](O)[C@@H](C)[C@H](OC(C)=O)[C@@H]1C`, the Potency result in [1], in [2] and in experiment [3] was “inactive” throughout.

Turning to `C[Si]1(C)O[Si](C)(C)O[Si](C)(C)O1`, the Potency entry in experiment [1], in experiment [2], in experiment [4] and in [3] was “inactive” each time.

`COCC(O)CO` (stereo unspecified): the Potency result in experiment [1], in [2], in experiment [4] and in experiment [3] was “inactive” throughout.

As to `CCC1(C)CC(=O)NC1=O` (stereo unspecified), the Potency result in experiment [1] and in experiment [2] was “inactive” throughout. The compound was called inactive in experiment [9] and in experiment [10].

In the case of `CNC(=O)N(c1ccccc1)c1ccccc1`, the Potency entry in experiment [1], in experiment [2], in [4] and in experiment [3] was “inactive” in each case.

Consider `C=CCCCCCCCCCCCCCCCC`, for which the values for the activity change, negative = cytotoxicity in experiment [1] and in experiment [2] were 6.72% [at 6.97 µM] and 0.367% [at 8.39 µM], respectively. The activity, negative = inhibition in experiment [4] was -14.9% [at 8.39 µM]. Moreover, in [3], the activation was -0.865% [at 8.36 µM].

With `CCc1cccc(N(C)C(N)=Nc2cccc3ccccc23)c1`, the Potency result in [1], in [2] and in experiment [3] was “inactive” throughout. The compound was classed as inactive in experiment [9] and in experiment [10].

Turning to `CC(=O)Oc1ccc(C(=C2CCCCC2)c2ccc(OC(C)=O)cc2)cc1`, the Potency entry in [1] and in experiment [4] was “inactive” each time.

Consider `CN1CCCN=C1/C=C/c1cccs1`, for which the Potency entry in [1], in experiment [2] and in [3] was “inactive” each time.

With `O=C(CCCN1CCC(O)(c2ccc(Br)cc2)CC1)c1ccc(F)cc1`, the Potency entry in [1], in experiment [2] and in [3] was “inactive” in each case.

Turning to `CC1=CC(=O)CC(C)(C)C1(O)/C=C/C(C)=C\C(=O)O` (stereo unspecified), the Potency entry in [1], in experiment [2], in experiment [4] and in experiment [3] was “inactive” in each case.

On to `CCCCOC(=O)CCS`, for which the Potency result in experiment [1], in [2] and in [3] was “inactive” each time.

Turning to `CC(=O)OCC(=O)[C@H]1CC[C@H]2[C@@H]3CCC4=CC(=O)CC[C@]4(C)[C@H]3CC[C@]12C`, the Potency result in experiment [1], in experiment [2] and in experiment [3] was “inactive” each time.

Turning to `CCN(Cc1cccc(S(=O)(=O)O)c1)c1ccc(C(=C2C=CC(=[N+](CC)Cc3cccc(S(=O)(=O)[O-])c3)C=C2)c2ccccc2)cc1`, the Potency result in experiment [1], in experiment [2], in experiment [4] and in [3] was “inactive” throughout.

Consider `OC/C(Br)=C(\Br)CO`, for which the Potency result in experiment [1], in experiment [2], in [4] and in experiment [3] was “inactive” in each case.

Consider `Nc1nc(Cl)nc2c1ncn2[C@@H]1O[C@H](CO)[C@@H](O)[C@@H]1F`, for which the Potency entry in [1], in experiment [2] and in experiment [3] was “inactive” throughout.

Turning to `O=C(O)c1c(O)c(-c2ccccc2)nc2ccccc12`, the Potency entry in [1] and in experiment [4] was “inactive” in each case.

Consider `O=C(O)c1cccnc1C(=O)O`, for which the Potency result in [1], in [2], in [4] and in [3] was “inactive” throughout. For the same compound, the outcome in experiment [9] and in experiment [10] was inactive.

With `Cc1nc2ccccn2c(=O)c1CCN1CCC(C(=O)c2ccc(F)cc2)CC1`, the Potency result in [1], in experiment [2], in [4], in experiment [3], in experiment [5] and in experiment [7] was “inactive” each time. Moreover, the Potency entry in experiment [8] is “inactive”. Further, the result in experiment [9], in [6] and in [10] was inactive.

Take `COC(=O)Nc1nc2ccc(C(=O)c3cccs3)cc2[nH]1`: the Potency entry in experiment [1], in [2], in experiment [4], in [3], in experiment [5] and in [7] was “inactive” throughout. The compound was called inactive in [9], in experiment [6] and in [10]. Also, the Potency in experiment [8] was 1.96 µM (active).

On to `Cc1ccc(S(=O)(=O)NC2CCCCC2)cc1`, for which the Potency entry in experiment [1], in experiment [2] and in experiment [3] was “inactive” each time.

Regarding `Cc1ccnc2ccccc12`, the Potency entry in experiment [1] and in experiment [4] was “inactive” throughout.

For the compound `CC(=O)[C@H]1CC[C@H]2[C@@H]3C[C@H](C)C4=CC(=O)CC[C@]4(C)[C@H]3[C@@H](O)C[C@]12C`, the Potency result in experiment [1], in experiment [2] and in experiment [3] was “inactive” throughout.

For `O=C1OCCN1/N=C/c1ccc([N+](=O)[O-])o1`, the Potency entry in experiment [1], in [2] and in [3] was “inactive” in each case.
